Screening results from PubChem.
RGS4 inh = inhibitors of human regulator of G protein signaling 4. Transcreener GDP fluorescence polarization, RGS4-accelerated GTP hydrolysis. P49798. Potency, µM (highest dose often 114 µM), most hits filed as inhibitors. actives 0.039% (n = 390,000); further: nearly all actives have a fitted effect of over 75% in size
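MLSMR compounds (23 nl, pin-transferred) preincubated 10 min at room temperature with a 500nM (2x) first reagent, then RGS4 at 900nM (2x) plus Transcreener GDP mix added; fluorescence polarization (620/688 nm) read before and after 90 min at 30 °C.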
PTHR1 agonist = agonists of human PTHR1 parathyroid hormone receptor. HEK293 GP2 PTHR1 cells, GloSensor cAMP luminescence, 1 h. Potency, µM (top dose mostly 115 µM), most hits filed as activators. actives 0.075% (n = 410,000). Q03431; further: nearly all actives have a fitted effect of over 55% in size
Target sequence (Q03431 whole entry, looked up): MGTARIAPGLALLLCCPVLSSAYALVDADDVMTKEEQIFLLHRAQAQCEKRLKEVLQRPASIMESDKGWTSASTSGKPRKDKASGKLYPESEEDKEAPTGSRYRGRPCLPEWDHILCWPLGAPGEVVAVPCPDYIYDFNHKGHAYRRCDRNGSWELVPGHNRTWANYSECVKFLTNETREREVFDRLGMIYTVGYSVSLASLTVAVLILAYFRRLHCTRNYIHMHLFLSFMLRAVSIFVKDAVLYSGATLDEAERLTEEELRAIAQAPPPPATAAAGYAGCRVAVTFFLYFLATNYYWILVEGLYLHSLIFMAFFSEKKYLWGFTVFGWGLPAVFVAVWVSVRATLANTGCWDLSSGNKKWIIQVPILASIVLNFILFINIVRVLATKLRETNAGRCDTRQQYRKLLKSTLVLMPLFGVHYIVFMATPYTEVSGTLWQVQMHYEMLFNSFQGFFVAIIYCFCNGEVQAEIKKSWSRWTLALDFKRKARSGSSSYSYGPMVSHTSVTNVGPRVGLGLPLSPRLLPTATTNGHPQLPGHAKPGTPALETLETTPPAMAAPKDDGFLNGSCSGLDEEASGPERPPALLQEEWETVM
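HEK-293-derived GP2 cells expressing PTHR1 and a GloSensor cAMP reporter, 3,000/well, plated overnight, given luciferin plus IBMX (each 0.5 mM as added) for 1 h at 37 °C, then compound for 1 h at 37 °C. Luminescence was read after 15 min at room temperature.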
BRCA1 expr up = increases BRCA1 expression. MCF7-BRCA1-FFLuc reporter, luminescence, 48 h; response scale: scaled: vehicle 0%, 10 µM genistein 100%. Potency, µM (titrated, usually from 46.1 µM), hits mostly activators. actives 1.1% (n = 380,000). AID 624202; further: nearly all actives have a fitted effect of over 80% in size
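Activators of BRCA1 expression were detected as increased firefly luciferase luminescence in engineered MCF7 cells after 48 h compound incubation. Signals were scaled to genistein 10 microM as full activation.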
DRD3 antagonist = antagonists of human D3 dopamine receptor | P35462 | D3R cells, DiscoveRx beta-arrestin luminescence, antagonist mode; hits give low values | max response, negative = inhibition, % | actives 2.5% (n = 360,000) | AID 652054; in the data active means max response below about -50%; inconclusive means no clear call, values can overlap the other calls
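Cells plated overnight at 1500 cells/well, then exposed to library compounds with dopamine controls for 90 minutes at 37 degrees C. DiscoveRx reagent added for 30–60 minutes at room temperature; luminescence read, quantitative HTS format.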
D3 ag = D3 dopamine receptor (human) agonism; AID 652048; max activation, %; actives 0.58% (n = 410,000); P35462; D3R DiscoveRx beta-arrestin cells, luminescence, 90 min; in the data active means max activation above about 30%
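Agonist-mode cell screen: cells plated at 1500/well and incubated overnight at 37 °C, then exposed to library compounds for 90 min at 37 °C. Detection reagent was added for 30–60 min at room temperature, and luminescence was read.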
B2AR arrestin = agonists driving beta-arrestin recruitment to human beta2-adrenergic receptor; beta-arrestin recruitment to beta2AR, cell-based reporter; P07550; AID 492947; actives 0.02% (n = 330,000); Potency, µM (series often up to 46.1 µM), usual class: activators; further: nearly all actives have a fitted effect of over 65% in size
Of the large screens only hits and unclear results are named; the others gave an inactive call. Rows were chosen to be rich in hits. Some 3.7% of all compounds tested hit in one or more screens of this group. Unless noted, the call rests on the fitted dose curve; in most records, active means well fitted curve in the direction sought with a large enough effect; inconclusive means small, poorly fitted or top-dose-only effect, or another doubt; inactive means no such curve, though single readings can be large; an effect the other way counts as inactive or inconclusive.

C#Cc1cccc(NC(=O)c2ccc(Cl)cc2Cl)c1	BRCA1 expr up 1.8µM
Cc1cc(=O)n2[nH]c(-c3ccco3)nc2n1	none
CCCn1cc(S(=O)(=O)c2cccc(Cl)c2)c(=O)c2cc(F)c(N3CCN(CC)CC3)cc21	PTHR1 agonist inconclusive, D3 ag 63 (no result: BRCA1 expr up, DRD3 antagonist, B2AR arrestin)
COc1ccc(NC(=O)Cn2nc(-c3ccncc3)ccc2=O)cc1Cl	none (no result: BRCA1 expr up, DRD3 antagonist, B2AR arrestin)
COc1cccc(-c2nc(CSCC(=O)NCCc3ccc(Cl)cc3)c(C)o2)c1	none (no result: BRCA1 expr up, DRD3 antagonist, B2AR arrestin)
Cc1ccccc1Cn1c(C)c(CNCCCc2ccccc2)c(C(=O)O)c1C	none (no result: BRCA1 expr up, DRD3 antagonist, B2AR arrestin)
COc1cc(O)c(C(CCN2CCN(c3ccccc3)CC2)c2ccc3c(c2)OCO3)c(OC)c1 (stereo not drawn)	DRD3 antagonist -108
COC1CCN(C(=O)c2cc(COc3cc(C)ccc3C)on2)CC1	none (no result: RGS4 inh, B2AR arrestin)
COc1ccc(F)cc1C(=O)C1CCCN(Cc2cccn2-c2ccccn2)C1 (stereo not drawn)	DRD3 antagonist inconclusive
CCCNC(=O)C1(C)CCN(C(=O)c2ccccc2OC)C1 (stereo not drawn)	none (no result: RGS4 inh, B2AR arrestin)
O=C(Nc1ccsn1)c1ccc(Cl)cc1Cl	BRCA1 expr up 2.51µM
COc1ccc(C(=O)CSc2nnc(CNC(=O)c3ccccc3)o2)cc1	none
CC(C)Oc1ccc(C(=O)CCN2CCCCC2)cc1	RGS4 inh inconclusive, DRD3 antagonist -78
CN(C)c1cccc(CNC(=O)c2ccc3sc([C@@H]4O[C@H](CO)[C@H](O)[C@H](O)[C@H]4O)nc3c2)c1	DRD3 antagonist -101.1 (no result: RGS4 inh, B2AR arrestin)
O=C(C[C@@H]1C[C@@H]2c3cc(NC(=O)C4CCC4)ccc3O[C@@H]2[C@@H](CO)O1)NCc1ccc(Cl)cc1	none (no result: RGS4 inh, B2AR arrestin)
Cc1cccc(CN2C(=O)N(c3ccc(C(C)C)cc3)S(=O)(=O)c3ccccc32)c1	none (no result: DRD3 antagonist, B2AR arrestin)
Clc1ccc(SCCOCCN2CCCCC2)cc1	DRD3 antagonist -80
Clc1ccc(Cl)c(OCCN2CCOCC2)c1	DRD3 antagonist -52
COc1ccc(/C=N/NC(=O)c2cc3cc(OC)c(OC)cc3[nH]2)cc1	none
Nc1c(-c2ccccc2)cnn1-c1cccc(C(F)(F)F)c1	BRCA1 expr up 5µM
COc1cc(C(O)c2nc(-c3ccccc3OC)cs2)ccc1F (stereo not drawn)	none (no result: RGS4 inh, B2AR arrestin)
CC(=O)NCC(=O)N[C@H](CCC(=O)O)C(=O)O	none (no result: PTHR1 agonist, BRCA1 expr up, DRD3 antagonist, D3 ag, B2AR arrestin)
CCOc1ccc(C(=O)CCN2CCCCC2)cc1	RGS4 inh inconclusive
CC(=O)c1coc2ccc(OCCN3CCCCC3)cc12	DRD3 antagonist -83.5
COc1cccc(C2=NOC(C(=O)Nc3cccnc3Cl)C2)c1 (stereo not drawn)	none
CCCCNc1c(-c2cccc(-c3ccc(OC)cc3)c2)nc2cc(C)ccn12	none
CN(C)CC/C=C1\c2ccccc2COc2ccccc21	DRD3 antagonist -77.3
O=C(CCNC(=O)C1CCN(S(=O)(=O)c2ccc(F)cc2)CC1)NCc1ccccn1	none (no result: RGS4 inh, B2AR arrestin)
S=C(NCCc1ccccc1)N1CCN(C(=S)NCCc2ccccc2)CC1	none
COCc1cc(C)nc(SCC(=O)Nc2ccc(C)c(C)c2)c1C#N	BRCA1 expr up 4µM
O=C1c2ccccc2S(=O)(=O)N1CC1CC(c2ccc(Cl)cc2)=NO1 (stereo not drawn)	BRCA1 expr up 3.16µM
COc1ccc(C(=O)C(=NNc2ccccc2)c2ccc(OC)cc2)cc1	none (no result: B2AR arrestin)
Cc1ccc(-n2nnc3ccccc3c2=O)cc1C	BRCA1 expr up 4.5µM
CCOC(=O)C1CCN(Cc2cnc(Oc3ccc(Cl)cc3C)s2)CC1	DRD3 antagonist -58
O=C(CCN1CCc2ccccc2C1)Nc1cccc(F)c1	DRD3 antagonist -65.7
Cc1ccc(C)c(NC(=O)C(=O)NCC2CCCN2S(=O)(=O)c2cccs2)c1 (stereo not drawn)	none
O=C(/C=C/c1ccccc1)NCCC1=CCCCC1	BRCA1 expr up inconclusive
COC(=O)CC[C@@H](C)[C@H]1CC[C@H]2[C@@H]3CC[C@@H]4C[C@H](O)CC[C@]4(C)[C@H]3C[C@H](O)[C@]12C	none (no result: PTHR1 agonist, BRCA1 expr up, DRD3 antagonist, D3 ag, B2AR arrestin)
Cc1cc(C)c2nc(N3C(=O)C(O)=C(C(=O)c4ccco4)C3c3ccco3)sc2c1 (stereo not drawn)	RGS4 inh inconclusive, D3 ag 31
